High-throughput results (PubChem)
HCMV inh: human cytomegalovirus inhibition; AID 1259415; HFF cells, HCMV-luciferase reporter, 72 h; hits give low values; 4.5% of 410,000 active; activity change, negative = inhibition, % at 57.5 µM; in the data active means activity change below about -60%; inconclusive means no clear call, values can overlap the other calls; inactive means above about -39%; further: on the % scale 0 is the no-effect control and ±100 the full control effect
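Screen run at 2 compound doses on HFFs infected with reporter HCMV, MOI 1 PFU/cell. Luciferase activity from cell lysates at 72 h post infection gave inhibition relative to buffer-only and Salinomycin wells.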
HCV inhibitor: inhibitors of hepatitis C virus infection. Huh7.5.1 HCVcc-Cre infection, luciferase reporter, 44 h. Potency, µM (series often up to 41.8 µM), inactives show top-dose activity change, negative = inhibition, most hits filed as inhibitors. 3.4% of 340,000 active; further: potency means the concentration at half of the fitted maximal effect; on the % scale 0 is the no-effect control and ±100 the full control effect
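Cells seeded at 1,000/well and cultured 4 h, then compounds added followed by HCVcc-Cre virus (~0.5 moi). After 44 h further culture, luciferase substrate was added, plates held 15 min at room temperature, and luminescence read for 15 sec.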
Pf growth 48h: P. falciparum growth inhibition at 48 hours (one generation). 5.9% of 310,000 active. P. falciparum luciferase growth in erythrocytes, 48 h. Potency, µM (highest dose often 28.7 µM), without a hit: top-dose activity change, negative = inhibition, most hits filed as inhibitors; further: potency means the concentration at half of the fitted maximal effect; on the % scale 0 is the no-effect control and ±100 the full control effect
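Luminescence readout; reporter = integrated firefly luciferase in P. falciparum. RBC culture at 2% hematocrit, 0.1% parasitemia final, 37 C/5% CO2; decreased signal taken as growth inhibition.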
Sm TGR block: S. mansoni TGR enzyme inhibition; Q962Y6; 3% of 360,000 active; purified TGR, DTNB reduction, TNB absorbance 405 nm; Potency, µM (top dose mostly 114 µM), for the others: at the highest dose activity change, negative = inhibition, actives largely listed as inhibitors; AID 485364; further: potency means the concentration at half of the fitted maximal effect; on the % scale 0 is the no-effect control and ±100 the full control effect; nearly all actives have a fitted effect of over 60% in size
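TGR 20 nM + NADPH 100 uM (dispensed conc.), cpd preinc 15 min RT; start with NADPH (500 uM addition) then DTNB (15 mM addition). Kinetic TNB absorbance, 405 nm filter. Four-parameter Hill fit across titration.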
Pf growth 96h: inhibits malaria parasite growth, 96 h; P. falciparum luciferase reporter growth, 96 h; Potency, µM (top dose mostly 28.7 µM), for inactives: at the highest dose activity change, negative = inhibition, most hits filed as inhibitors; 6.9% of 320,000 active; further: potency means the concentration at half of the fitted maximal effect; on the % scale 0 is the no-effect control and ±100 the full control effect
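Compounds incubated with erythrocytes infected by luciferase-expressing P. falciparum (2% hematocrit, 0.05% parasitemia final) for 96 hours, 37 C in 5% CO2. Growth inhibition scored as decreased luciferase luminescence.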
SARS PLpro yeast: SARS-CoV PLP inhibition in yeast. 0.19% of 330,000 active. S. cerevisiae expressing SARS-CoV PLpro, growth rescue. AID 485353. Potency, µM (series often up to 32.9 µM), for the others: top-dose activity, positive = growth rescue, actives largely listed as activators; calls by dose curve; further: potency means the concentration at half of the fitted maximal effect; 0% is about no effect; nearly all actives have a fitted effect of over 55% in size
* marks the source's active call; other numbers are inactive results; ? = inconclusive; · = no result shown; [ ] = dose if it differs, or a comment. Shown are actives, neighbours in structure and some others; about 15% of the full set was active somewhere. Unless noted, the call rests on the fitted dose curve; in most records, active means well fitted curve in the direction sought with a large enough effect; inconclusive means small, poorly fitted or top-dose-only effect, or another doubt; inactive means no such curve, though single readings can be large; an effect the other way counts as inactive or inconclusive.

SMILES | HCMV inh | HCV inhibitor | Pf growth 48h | Sm TGR block | Pf growth 96h | SARS PLpro yeast
CCCCCCNc1c([N+](=O)[O-])c(=O)sc2ccccc12 | ? | ? | 7.38µM* | -6.9% | -9.6% | 1.0%
CC(NC(=O)C1CC1)C(c1cccs1)N1CCOCC1 (configuration not stated) | -3.4 | 9.7% | -2.8% | -6.3% | 57.1% | -0.4%
O=C(Nc1ccc(S(=O)(=O)N2CCCC2)cc1)c1ccc(CN2CCOCC2)cc1 | -81.4* | 6.31µM* | ? | -9.9% | 23.8% | 0.7%
NNC(=O)c1cc2ccccc2cc1O | -74.0* | 36.2% | ? | -0.5% | 10.4% | ?
Cc1ccc2nc(-c3ccsc3)c(Nc3ccc(Cl)cc3)n2c1 | 5.2 | · | · | -1.2% | · | ·
CCC(C(=O)N1CCN(c2cc(Cl)ccc2C)CC1)n1nc(C)c2sc3ccccc3c2c1=O (configuration not stated) | 16.6 | · | · | 0.1% | · | ·
CCNc1nc(CN2CCOCC2)nc2sc3c(c12)CCC3 | 30.5 | ? | -9.3% | -7.4% | · | 5.2%
COc1ccc(-c2cccc(C(=O)Nc3ccccc3C)c2)cc1 | ? | 0.8% | 4.5% | 1.4% | 9.28µM* | -12.2%
Cc1ccc(NC(=O)CCNS(=O)(=O)c2cccc3nsnc23)cc1F | 3.6 | -4.7% | 14.6% | 2.4% | 21.9% | -3.1%
COC1OCC(O)C(NC(=O)N(C)N=O)C1O (configuration not stated) | 12.6 | · | · | · | · | ·
Cc1ccc(CCNC(=O)c2ccc3c(c2)N(Cc2cccc(C)c2)C(=O)c2ccccc2S3(=O)=O)cc1 | -4.7 | · | · | -3.2% | · | ·
O=C1CC(N2CCC(c3nc4ccccc4o3)CC2)C(=O)N1c1ccc(Cl)c(C(F)(F)F)c1 (configuration not stated) | -1.3 | 10.9% | -10.2% | 14.1µM* | · | ?
COC(=O)CN1C(=O)C2(C(C#N)=C(N)Oc3n[nH]c(-c4cccs4)c32)c2ccccc21 (configuration not stated) | 22.9 | -8.5% | -3.4% | 50.1µM* | 40.8% | ·
CC1CCC(C(C)C)C2=C1C(C#N)(C#N)C(C#N)(C#N)C(c1ccccc1)N2 (configuration not stated) | ? | ? | ? | 5.01µM* | -0.5% | 9.5%
COc1ccc(C2=CC3=C(Br)C(=O)C(C)(OC(=O)c4ccco4)C(=O)C3=CO2)cc1 (configuration not stated) | · | 3.7% | 40.8% | 5.01µM* | 0.0% | 0.6%
O=C(N/N=C/c1ccc2c(c1)OCO2)C(=O)Nc1ccc2ccccc2c1 | 12.0 | · | 13.0% | · | 14.3% | 1.4%
CN(CCc1ccccc1)C(=O)c1ccc(NC(=O)Cc2ccc(NC(=O)C3CCN(C(=O)C4CC4)CC3)cc2)cc1 | ? | -6.5%[8.37 µM] | · | · | · | ·
CCn1c(SCC(=O)Nc2ccc(C)cc2Br)nnc1-c1nonc1NC(C)=O | -27.1 | · | · | -12.0% | · | ·
CCCCOc1ccccc1C1NC(=O)NC(C)=C1C(=O)OCc1ccco1 (configuration not stated) | -31.5 | -18.8% | 9.28µM* | 44.7µM* | ? | -0.4%
Cc1ccccc1NC(=O)CSCc1cc(=O)n2ccsc2n1 | 31.9 | 14.4% | 4.7% | -1.6% | 57.4% | -6.6%
COc1cc(/C=C2/C(=O)NN(c3cccc(C)c3)C2=O)cc([N+](=O)[O-])c1O | -9.7 | 11.6% | 1.5% | · | -17.2% | -0.1%
CCC(=O)c1ccc2c(c1)OCCO2 | 18.5 | 10.6% | 19.2% | -3.1% | 15.8% | -0.4%
COc1ccc(/C=N/NC(=O)c2[nH]c3ccc(Br)cc3c2-c2ccccc2)cc1 | · | -59.2% | 20.1% | 6.5% | -3.7% | 10.3%
O=c1[nH]c(C2CCN(S(=O)(=O)c3ccccc3C(F)(F)F)CC2)nc2c1nnn2Cc1cccc(F)c1 | 10.9 | -6.7% | 2.62µM* | -16.6% | ? | 2.5%
COc1ccc(-n2ccnc2CN2CCN(C3CCCC3)C(CCO)C2)cc1 (configuration not stated) | -21.6 | 14.5% | -0.8% | 25.1µM* | 44.6% | -0.2%
SMILES | HCMV inh | HCV inhibitor | Pf growth 48h | Sm TGR block | Pf growth 96h | SARS PLpro yeast
COc1ccc(CN(C(=O)c2snc(C(N)=O)c2N)C(CC(C)C)C(=O)NC2CCCCC2)cc1 (configuration not stated) | ? | -5.8% | 11.7µM* | 0.6% | ? | -3.6%
O=C(c1cc2nc(-c3ccccc3)cc(C(F)(F)F)n2n1)N1CCN2CCCC2C1 (configuration not stated) | -35.5 | 8.91µM* | ? | -13.2% | ? | -6.5%
Cc1onc(-c2ccccc2)c1C(=O)Nc1ccccc1N1CCOCC1 | 10.9 | -6.6% | ? | 0.4% | · | 1.0%
O=Nc1c(O)n(Cc2c(Cl)cccc2Cl)c2ccccc12 | -79.4* | -0.1% | ? | 8.3% | ? | 25.1%
Cc1cccc(N2C(=O)CC(Sc3nc(C)cc(C)n3)C2=O)c1 (configuration not stated) | -37.2 | 18.5% | · | 0.0% | ? | -10.0%
Cc1cc(NC(=O)CCC(=O)N(c2ccccc2)C(C(=O)NCC2CCCO2)c2cccnc2)no1 (configuration not stated) | 1.0 | -12.1% | -0.6% | -20.4% | 10.4µM* | 2.6%
Cc1ccccc1NC(=O)c1cccc(C(=O)Nc2ccccc2C)c1 | 7.4 | -4.3% | · | · | · | ·
CS(=O)(=O)c1ccc2nc(NC(=O)CCNC(=O)c3ccc(Cl)cc3)sc2c1 | -22.3 | -22.6% | -39.6% | -3.0% | 4.15µM* | 0.0%
CC1(Cc2ccccc2F)C(=O)Nc2c(Cl)ccc(Cl)c21 (configuration not stated) | -25.6 | · | · | · | · | ·
CC(Oc1ccc(Cl)cc1Cl)c1ccn[nH]1 (configuration not stated) | -24.9 | -7.5% | 2.7% | · | 0.0% | -2.6%
Cc1ccc(CNC(=O)CCCn2nc(C)c3c(C)n(-c4ccccc4)nc3c2=O)cc1 | ? | ? | 0.3% | -6.6% | 66.3% | 1.8%
O=C(CN1CCN(C(=O)C2CC2)CC1)Nc1ccc(Cl)cc1F | 31.6 | 0.4% | ? | -1.0% | 0.1% | 9.0%
CCCOc1ccc(N2CC(C(=O)Nc3ccccc3C(=O)NCc3ccco3)CC2=O)cc1 (configuration not stated) | 46.7 | ? | 9.28µM* | -1.1% | 15.8% | -7.1%
CN(C)CCC1(C2=CCCC2)CC/C(=C/c2ccc(Cl)cc2)C1=O (configuration not stated) | -85.9* | ? | · | · | · | ·
CC(=O)CSc1nnc2[nH]c(=O)cc(N)n12 | 2.4 | · | · | 10.5% | · | ·
CCC(=O)Nc1cc(=O)[nH]c2nc(-c3ccc(Cl)cc3)nn12 | -34.4 | -4.3% | 0.262µM* | 24.1% | ? | -0.1%
Clc1cccc(Cl)c1Cn1cnc(=NCc2ccco2)c2[nH]cnc21 | -71.0* | -12.4% | 14.7µM* | -30.0% | · | -2.1%
CC(NCc1ccc2c(c1)OCO2)C(=O)NC1CCCCC1 (configuration not stated) | 3.2 | 5.1% | 7.8% | -0.8% | ? | 0.9%
O=C1C2C(c3cccc(/C=C/c4ccccc4)c3)CC=CC2C(c2ccc(C(F)(F)F)cc2)N1Cc1ccccc1 (configuration not stated) | ? | -0.6% | 11.7µM* | -25.2% | 9.28µM* | 0.8%
